# Experimental data published in PubChem BioAssay.
# The source made the active and inactive calls.
# Key:
# [1] = small molecules captured by biotinylated probe aFSTL3 – biochemical, small-molecule microarray, fluorescence 635/667, stem cell growth factor project, primary screen (AID 1064); conditions: higher = more signal;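 note: measures binding of the biotinylated anti-FSTL3 antibody to printed compounds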
# [2] = binders from COS7 lysate, DM2A8 probe, primary screen, torsin A project, cell lysate, small-molecule microarray, fluorescence 635/667 (AID 1065); conditions: higher = more signal, COS7 lysate expressing mutant human TOR1A
# [3] = small molecules captured by biotinylated probe aFGF2 – biochemical, small-molecule microarray, fluorescence 635/667, stem cell growth factor project, primary screen (AID 1067); conditions: higher = more signal;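 note: measures binding of biotinylated aFGF2 protein to printed compounds on slides; z-score merges feature fluorescence and signal-to-noise across triplicate slides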
# [4] = small molecules captured by biotinylated probe aFGF10 – biochemical, small-molecule microarray, fluorescence 635/667, stem cell growth factor project, primary screen (AID 1071); conditions: higher = more signal;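 note: score merges 667 nm spot intensity and signal to noise from triplicate slides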
# [5] = target: Neurogenic locus notch homolog protein 2 (Homo sapiens) (UniProt Q04721); test: small molecules binding Notch2 protein – biochemical, small-molecule microarray, 635 nm fluorescence, stem cell growth factors, primary screen (AID 1073); conditions: higher = more signal
# [6] = target: Pro-neuregulin-1, membrane-bound isoform (Homo sapiens) (UniProt Q02297); test: small molecules binding neuregulin-1 protein – biochemical, small-molecule microarray, fluorescence 635/667, psychiatric disease protein project, primary screen (AID 1075); conditions: NRG1 binding, 635 nm fluorescence, higher = more signal;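 note: score combines 667 nm spot fluorescence with signal to noise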
# [7] = system: Neuregulin-1 EGF-like domain; test: small molecules binding NRG1 EGF domain – biochemical, small-molecule microarray, 635 nm fluorescence, primary screen (AID 1081); conditions: higher = more signal;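 note: binding of the protein to compounds printed on small-molecule microarray slides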
# [8] = FRG1 expression reporter modulators in myotubes – cell-based, C2C12 myotubes, firefly/Renilla luciferase, luminescence, FRG1 inhibition for FSHD, primary screen (AID 1084); conditions: FRG1 promoter luciferase, higher = more signal, called active from +8 up or from −8 down
# [9] = small molecules captured by biotinylated probe aFST – biochemical, small-molecule microarray, fluorescence 635/667, stem cell growth factor project, primary screen (AID 1086); conditions: higher = more signal;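 note: score merges 667 nm fluorescence with signal-to-noise of each printed compound spot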
# [10] = binders of probe aHhip on microarray, primary screen, stem cell growth factor project, biochemical, small-molecule microarray, fluorescence 635/667 (AID 1087); conditions: higher = more signal;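 note: score merges spot fluorescence at 667nm with spot signal to noise ratio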
# [11] = system: PRMT1 (protein arginine N-methyltransferase 1); test: small molecules binding arginine methyltransferase PRMT1 – biochemical, small-molecule microarray, 635 nm fluorescence, primary screen (AID 1088); conditions: higher = more signal;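 note: binding of Prmt1 protein to compounds spotted on small-molecule microarray slides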
# [12] = growth effects on S. cerevisiae YJM789 – YJM789 clinical isolate, OD600, 24 h, basal, primary screen (AID 1089); conditions: higher = more signal, called active from +8 up or from −8 down;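 note: growth of clinical yeast isolate S. cerevisiae YJM 789 seeded 1000 cells per well; test concentration not given here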
# [13] = S. pombe growth modifiers, basal conditions – strain 972, OD600, 24 h, no modulator, primary screen (AID 1090);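 note: basal condition with compound alone and no growth modifier present; test concentration not given here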; conditions: S. pombe 972 growth, higher = more signal, called active from +8 up or from −8 down
# [14] = budding yeast growth modifiers under rapamycin – strain BY4716, OD600, 96 h, primary screen (AID 1091); note: test concentration not given here; conditions: S. cerevisiae BY4716 + rapamycin, higher = more signal, called active from +8 up or from −8 down
# [15] = target: Torsin-1A-interacting protein 2 (Homo sapiens) (UniProt Q8NFQ8); test: small molecules binding lysate-expressed LULL1 – cell lysate, human LULL1 lysate, 635/667 nm fluorescence, primary screen (AID 1092); conditions: small-molecule microarray, hLULL1 lysate binding, 635 nm fluorescence; higher = more signal;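 note: probe is lysate of COS7 cells overexpressing human LULL1; score merges per-feature 667 nm fluorescence with signal-to-noise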
# [16] = optical density change of DRC41 E. coli – strain DRC41, OD650, 24 h, E. coli filamentation project, primary screen (AID 1093);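 note: MC1000 strain lacking acrAB efflux and sulA so SOS filamentation is blocked; test concentration not given here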; conditions: E. coli DRC41 growth, higher = more signal, called active from +8 up or from −8 down
# [17] = probe aLefty2 binding to arrayed compounds – biochemical, biotinylated probe, 635/667 nm fluorescence, primary screen (AID 1094); conditions: small-molecule microarray, higher = more signal;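 note: score merges spot fluorescence near 667 nm with spot signal-to-noise ratio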
# [18] = system: Noggin (protein binding on small-molecule microarray); test: small molecules binding Noggin protein – biochemical, 635/667 nm fluorescence, primary screen (AID 1095); conditions: 635 nm fluorescence, higher = more signal;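 note: score merges 667 nm feature fluorescence with signal to noise over triplicate slides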
# [19] = target: Neurogenic locus notch homolog protein 3 (Homo sapiens) (UniProt Q9UM47); test: small molecules binding NOTCH3 protein – biochemical, 635/667 nm fluorescence, primary screen (AID 1096); conditions: small-molecule microarray, 635 nm fluorescence, higher = more signal
# [20] = probe aEGFR binding to arrayed compounds – biochemical, biotinylated probe, 635/667 nm fluorescence, primary screen (AID 1097); conditions: small-molecule microarray, higher = more signal;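 note: probe is a biotinylated anti-EGFR antibody binding compounds printed on slides; score combines fluorescence near 667 nm and signal to noise of each spot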
# Chain of Neurogenic locus notch homolog protein 2 (Homo sapiens) (Q04721 whole entry, looked up, canonical isoform): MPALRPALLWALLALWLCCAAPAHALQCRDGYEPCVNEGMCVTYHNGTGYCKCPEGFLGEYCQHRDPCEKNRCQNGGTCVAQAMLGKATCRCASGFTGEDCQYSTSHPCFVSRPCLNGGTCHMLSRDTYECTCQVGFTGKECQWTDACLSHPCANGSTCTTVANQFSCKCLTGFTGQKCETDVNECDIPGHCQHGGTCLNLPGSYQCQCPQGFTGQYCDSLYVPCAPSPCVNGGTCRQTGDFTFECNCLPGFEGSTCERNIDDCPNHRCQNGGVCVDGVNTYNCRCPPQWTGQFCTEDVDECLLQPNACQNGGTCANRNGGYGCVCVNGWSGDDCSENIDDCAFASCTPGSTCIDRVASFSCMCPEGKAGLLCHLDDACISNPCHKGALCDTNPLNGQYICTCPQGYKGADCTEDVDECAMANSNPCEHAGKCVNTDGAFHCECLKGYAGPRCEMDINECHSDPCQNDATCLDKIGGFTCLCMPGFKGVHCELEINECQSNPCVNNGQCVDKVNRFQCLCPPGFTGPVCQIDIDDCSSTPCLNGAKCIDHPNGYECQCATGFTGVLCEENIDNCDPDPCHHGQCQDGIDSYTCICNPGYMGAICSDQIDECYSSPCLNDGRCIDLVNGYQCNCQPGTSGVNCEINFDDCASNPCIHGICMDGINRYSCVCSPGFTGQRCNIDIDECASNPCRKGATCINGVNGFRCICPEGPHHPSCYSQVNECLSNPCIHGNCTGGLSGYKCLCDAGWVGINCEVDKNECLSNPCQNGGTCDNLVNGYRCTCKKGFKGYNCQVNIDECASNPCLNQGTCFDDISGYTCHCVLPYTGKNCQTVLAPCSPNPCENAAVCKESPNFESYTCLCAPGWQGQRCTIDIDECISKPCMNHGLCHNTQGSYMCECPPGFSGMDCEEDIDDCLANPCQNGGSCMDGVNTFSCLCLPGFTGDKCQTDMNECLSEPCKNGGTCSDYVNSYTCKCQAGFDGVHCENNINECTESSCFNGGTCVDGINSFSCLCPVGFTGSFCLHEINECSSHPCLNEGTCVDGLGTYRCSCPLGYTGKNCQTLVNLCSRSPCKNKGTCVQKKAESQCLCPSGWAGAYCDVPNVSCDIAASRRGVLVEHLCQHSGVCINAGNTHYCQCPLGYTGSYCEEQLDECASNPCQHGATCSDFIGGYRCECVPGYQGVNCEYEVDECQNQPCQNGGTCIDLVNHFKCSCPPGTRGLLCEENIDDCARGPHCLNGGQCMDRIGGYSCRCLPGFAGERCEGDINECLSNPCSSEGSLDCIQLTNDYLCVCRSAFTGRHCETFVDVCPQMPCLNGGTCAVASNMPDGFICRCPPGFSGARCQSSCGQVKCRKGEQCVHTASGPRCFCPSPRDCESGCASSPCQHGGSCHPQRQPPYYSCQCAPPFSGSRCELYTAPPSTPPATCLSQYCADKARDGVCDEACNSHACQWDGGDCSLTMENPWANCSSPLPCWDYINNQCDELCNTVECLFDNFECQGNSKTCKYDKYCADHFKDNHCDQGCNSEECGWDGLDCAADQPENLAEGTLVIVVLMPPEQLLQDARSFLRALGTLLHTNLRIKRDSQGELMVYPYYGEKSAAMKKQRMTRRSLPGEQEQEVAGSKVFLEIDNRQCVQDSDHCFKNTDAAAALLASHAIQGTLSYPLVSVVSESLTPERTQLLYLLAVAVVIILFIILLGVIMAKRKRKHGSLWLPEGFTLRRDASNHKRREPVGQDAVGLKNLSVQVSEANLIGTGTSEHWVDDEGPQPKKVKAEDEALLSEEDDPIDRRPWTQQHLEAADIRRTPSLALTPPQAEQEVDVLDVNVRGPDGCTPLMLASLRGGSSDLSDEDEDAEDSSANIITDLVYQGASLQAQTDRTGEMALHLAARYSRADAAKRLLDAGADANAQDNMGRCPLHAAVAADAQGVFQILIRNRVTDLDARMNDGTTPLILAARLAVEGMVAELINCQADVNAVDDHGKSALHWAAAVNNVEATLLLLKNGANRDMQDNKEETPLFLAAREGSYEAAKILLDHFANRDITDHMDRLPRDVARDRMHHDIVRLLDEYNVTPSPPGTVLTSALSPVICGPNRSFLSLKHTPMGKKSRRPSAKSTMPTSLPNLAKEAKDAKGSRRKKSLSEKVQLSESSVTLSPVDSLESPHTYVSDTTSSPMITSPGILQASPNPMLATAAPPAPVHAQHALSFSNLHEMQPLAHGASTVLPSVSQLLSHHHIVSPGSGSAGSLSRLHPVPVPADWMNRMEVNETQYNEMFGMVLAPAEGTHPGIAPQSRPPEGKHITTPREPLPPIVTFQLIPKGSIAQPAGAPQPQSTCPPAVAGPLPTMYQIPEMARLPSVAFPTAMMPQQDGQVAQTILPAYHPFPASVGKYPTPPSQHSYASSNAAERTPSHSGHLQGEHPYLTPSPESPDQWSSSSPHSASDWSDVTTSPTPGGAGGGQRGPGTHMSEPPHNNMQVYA
# Chain of Neurogenic locus notch homolog protein 3 (Homo sapiens) (Q9UM47 whole entry, looked up): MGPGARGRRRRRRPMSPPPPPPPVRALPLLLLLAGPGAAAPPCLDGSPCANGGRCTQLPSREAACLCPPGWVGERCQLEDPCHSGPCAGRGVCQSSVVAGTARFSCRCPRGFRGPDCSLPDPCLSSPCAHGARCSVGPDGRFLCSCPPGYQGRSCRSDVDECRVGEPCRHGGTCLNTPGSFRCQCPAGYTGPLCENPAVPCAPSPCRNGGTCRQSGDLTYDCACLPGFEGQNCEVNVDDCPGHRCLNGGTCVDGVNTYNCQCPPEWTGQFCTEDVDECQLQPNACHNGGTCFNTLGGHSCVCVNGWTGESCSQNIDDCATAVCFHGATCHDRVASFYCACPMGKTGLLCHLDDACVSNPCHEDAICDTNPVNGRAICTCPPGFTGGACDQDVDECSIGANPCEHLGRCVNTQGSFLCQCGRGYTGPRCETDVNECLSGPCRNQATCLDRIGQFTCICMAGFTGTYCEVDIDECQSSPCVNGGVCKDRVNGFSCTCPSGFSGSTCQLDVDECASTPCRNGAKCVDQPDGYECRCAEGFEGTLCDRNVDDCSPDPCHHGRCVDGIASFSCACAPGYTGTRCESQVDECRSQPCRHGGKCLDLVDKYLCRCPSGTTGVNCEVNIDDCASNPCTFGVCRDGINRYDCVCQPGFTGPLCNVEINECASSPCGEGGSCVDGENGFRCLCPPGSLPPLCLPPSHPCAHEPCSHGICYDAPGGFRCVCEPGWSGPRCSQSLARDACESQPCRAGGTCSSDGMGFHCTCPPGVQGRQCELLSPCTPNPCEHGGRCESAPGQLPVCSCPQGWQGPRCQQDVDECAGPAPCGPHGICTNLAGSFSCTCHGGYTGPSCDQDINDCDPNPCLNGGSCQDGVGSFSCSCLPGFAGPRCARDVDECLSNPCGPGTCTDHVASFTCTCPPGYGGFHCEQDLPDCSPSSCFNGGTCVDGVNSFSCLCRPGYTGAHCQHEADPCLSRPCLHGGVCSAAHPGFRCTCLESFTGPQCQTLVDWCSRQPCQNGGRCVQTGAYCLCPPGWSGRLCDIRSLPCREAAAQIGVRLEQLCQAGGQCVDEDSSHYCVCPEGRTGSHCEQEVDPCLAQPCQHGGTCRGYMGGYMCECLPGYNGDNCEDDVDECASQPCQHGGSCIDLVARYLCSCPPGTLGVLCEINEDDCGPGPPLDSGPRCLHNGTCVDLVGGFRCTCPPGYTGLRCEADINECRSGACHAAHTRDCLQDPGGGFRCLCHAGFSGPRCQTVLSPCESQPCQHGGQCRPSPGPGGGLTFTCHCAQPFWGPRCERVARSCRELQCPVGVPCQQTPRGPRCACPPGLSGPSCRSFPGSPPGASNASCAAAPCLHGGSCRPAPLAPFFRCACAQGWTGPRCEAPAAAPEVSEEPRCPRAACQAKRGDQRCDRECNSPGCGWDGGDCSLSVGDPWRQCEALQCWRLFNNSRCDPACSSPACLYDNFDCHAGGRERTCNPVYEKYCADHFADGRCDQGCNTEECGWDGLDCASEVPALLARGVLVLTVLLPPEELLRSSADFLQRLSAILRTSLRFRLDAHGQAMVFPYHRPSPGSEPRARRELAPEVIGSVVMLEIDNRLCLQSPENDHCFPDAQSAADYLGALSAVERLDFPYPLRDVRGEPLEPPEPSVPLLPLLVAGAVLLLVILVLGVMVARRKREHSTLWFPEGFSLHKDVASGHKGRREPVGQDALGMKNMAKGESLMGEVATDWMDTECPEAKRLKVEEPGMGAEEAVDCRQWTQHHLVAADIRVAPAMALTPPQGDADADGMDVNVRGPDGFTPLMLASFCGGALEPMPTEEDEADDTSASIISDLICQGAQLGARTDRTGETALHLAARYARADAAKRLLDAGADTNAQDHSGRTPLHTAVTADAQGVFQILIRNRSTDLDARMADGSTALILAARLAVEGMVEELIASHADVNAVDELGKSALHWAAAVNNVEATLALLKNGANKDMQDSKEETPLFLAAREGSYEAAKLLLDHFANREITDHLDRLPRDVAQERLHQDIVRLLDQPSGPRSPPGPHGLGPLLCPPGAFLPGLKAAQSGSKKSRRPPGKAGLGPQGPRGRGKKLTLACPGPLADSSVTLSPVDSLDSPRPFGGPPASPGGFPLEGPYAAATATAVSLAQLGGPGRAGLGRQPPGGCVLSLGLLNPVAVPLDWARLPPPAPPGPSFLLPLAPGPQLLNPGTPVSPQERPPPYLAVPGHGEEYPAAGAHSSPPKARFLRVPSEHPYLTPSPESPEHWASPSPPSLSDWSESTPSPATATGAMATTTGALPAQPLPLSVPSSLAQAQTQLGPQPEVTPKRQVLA
SMILES,composite z-score [1],composite z-score [2],composite z-score [3],composite z-score [4],composite z-score [5],composite z-score [6],composite z-score [7],z-score [8],composite z-score [9],composite z-score [10],composite z-score [11],z-score [12],z-score [13],z-score [14],composite z-score [15],z-score [16],composite z-score [17],composite z-score [18],composite z-score [19],composite z-score [20]
O=C1CCCC=C1C(O)CCOC(c1ccccc1)(c1ccccc1)c1ccccc1 (stereo not given),-0.282,0.422,-0.144,0.0954,-0.0617,-0.229,-0.132,-0.0611 (inactive),-0.405,-0.069,-0.758,0.162 (inactive),-1.92 (inactive),1.55 (inactive),-0.626,-0.0634 (inactive),-0.186,0.547,0.103,-0.198
C=C(C)C(=O)OCC1CN2[C@@H](CC[C@@H](C)[C@@H]2c2ccc(Br)cc2)C(=O)O1 (stereo not given in full),-0.393,0.0802,-0.15,0.2,0.331,-0.0076,0.546,1.11 (inactive),0.444,-0.21,0.855,0.275 (inactive),-0.369 (inactive),-0.427 (inactive),0.734,-0.166 (inactive),-0.118,0.172,0.947,-0.128
CCCNC(=O)OC[C@H]1O[C@H](CCON=C(C)CCC(=O)OC[C@H]2O[C@H](c3ccccc3)C=C[C@@H]2Oc2ccc(OC)cc2)C=C[C@@H]1Oc1ccc(OC)cc1,-0.302,0.21,-0.127,-0.178,-0.843,-0.311,-0.731,0.862 (inactive),0.0494,-0.0618,-1.37,-1.66 (inactive),0.702 (inactive),-0.59 (inactive),-1.09,0.0967 (inactive),-0.0982,-0.184,-0.619,-0.042
COC(=O)C1=C(C)N(Cc2ccccc2)[C@]23O[C@](C(=O)OC)(C(=O)N2[C@@H]1c1ccccc1)C(C(=O)OC)=C3C(=O)OC,-0.309,0.458,-0.0232,1.1,0.926,0.435,1.21,-1.51 (inactive),0.294,-0.0003,1.36,-1.68 (inactive),-2.66 (inactive),-1.85 (inactive),1.31,0.521 (inactive),-0.0228,0.551,1.12,0.0478
COC(=O)[C@@H]1CC[C@H](C)[C@@H](c2ccc(C)cc2)N1C(=O)c1ccc(C=NO[C@H](C)c2cn([C@H](CO)Cc3ccccc3)nn2)cc1,-0.02,0.522,-0.0563,0.674,0.672,-0.0294,1.12,0.0599 (inactive),0.517,0.837,1.04,0.149 (inactive),0.0048 (inactive),0.619 (inactive),0.6,-0.551 (inactive),0.0943,1.19,1.05,0.119
CO[C@@H]1COC(=O)CC=C[C@@H](C)[C@@H]2C=C[C@H](O)[C@@H](COC(=O)CC=C[C@H]1C)O2,-0.304,1.7,-0.192,-0.14,-0.703,-0.421,0.824,-0.715 (inactive),-0.245,0.0714,1.56,-0.48 (inactive),-0.636 (inactive),-0.922 (inactive),-0.664,0.713 (inactive),-0.123,1.47,0.276,0.0651
CCOC(=O)[C@H](Cc1ccccc1)NC(=O)CCC1CC(OC(=O)NCc2cccc3ccccc23)CC2(CCCC(COC(=O)NCCC(C)C)O2)O1 (stereo not given in full),-0.499,0.283,-0.0895,0.0687,-0.756,-0.348,0.751,1.41 (inactive),-0.219,-0.0994,-0.923,-1.04 (inactive),-0.0031 (inactive),-1.36 (inactive),0.284,-0.444 (inactive),0.0062,0.0111,-0.435,-0.128
CCO[C@H](c1cc(OC)cc([N+](=O)[O-])c1OC)[C@H](C)C=CCC(=O)OC,-0.413,0.13,-0.22,-0.0567,-0.3,-0.264,-0.997,0.157 (inactive),-0.185,-0.479,1.11,-0.57 (inactive),-1.18 (inactive),-0.187 (inactive),-0.746,0.545 (inactive),-0.233,0.927,0.0565,-0.123
CCOC(=O)NN=C1C[C@@H](O)[C@@H](O)[C@@H]2[C@@H]3C(=O)N(c4ccc(F)cc4F)C(=O)[C@@H]3CC[C@@H]12,-0.333,0.415,-0.0659,0.281,0.493,0.594,-0.0454,-0.248 (inactive),0.627,0.0139,-0.009,0.517 (inactive),0.733 (inactive),-0.0512 (inactive),0.0129,0.783 (inactive),-0.0347,0.139,0.578,-0.124
CC(C)=CCCC(C)=CCON=C1C[C@@H](O)[C@@H](O)[C@@H]2[C@@H]3C(=O)N(C(C)(C)C)C(=O)[C@@H]3CC[C@H]12,-0.28,-0.0211,0.0122,0.406,0.591,0.0095,0.744,0.132 (inactive),-0.0538,-0.0994,0.64,0.0423 (inactive),0.473 (inactive),-0.656 (inactive),0.312,0.281 (inactive),-0.138,0.919,0.539,-0.0466
